Hit rate of the full screen: of about 48,000 compounds, about 13,000 (27%) showed an effect of 50% or more. The list shows a part of the results.
Tested on: Wolbachia pipientis
Assay: Anti-Wolbachia Cell-Based Screen
Format: functional
Set-up: scale not given: in the data most compounds retested in dose-response had high values
Conditions: 5 µM

Compound	Percent Effect [%]
CCOc1ccccc1C(=O)Nn1c(C)cc(C)cc1=O	121
CN(Cc1ccsc1)C(=O)c1cc2c([nH]c1=O)CCCC2=O	2.933
CCC(C)N1CCC(Oc2ccc(C(=O)NCCN(C)C)cc2Cl)CC1 (configuration not stated)	0.8675
O=C(c1ccccc1)C1CCN(c2cncc(-n3cccn3)n2)CC1	6.831
Cc1nn(C)c(N2CCOCC2)c1CNC(C)c1cccnc1 (configuration not stated)	-5.13
COc1cccc2c1N(Cc1noc(C(C)(C)C)n1)CCC2	5.292
O=C(NCC1CN(c2ncccn2)Cc2nccn2C1)c1cccnc1.O=C(O)C(F)(F)F (configuration not stated)	8.129
CCc1nc(C)c(C2CC(=O)Nc3c2c(-c2cccnc2)nn3C)[nH]1 (configuration not stated)	10.2
NS(=O)(=O)N1CCC(CSc2ccccc2)C1 (configuration not stated)	-8.118
CC(C)Oc1cccc(CNC(=O)NC(C)(C(=O)O)c2ccco2)c1 (configuration not stated)	1.863
O=C(c1cscn1)N1C[C@H]2CN(Cc3nccs3)C[C@H]2C1	-12.17
CCC(C)NS(=O)(=O)Cc1cccc(NC(=O)c2ccc[nH]2)c1 (configuration not stated)	-2.911
Cc1cc(S(=O)(=O)NCC2CNCCOC2)c(C)cc1Cl (configuration not stated)	-6.904
Cc1ccc(CNCCN2CCOCC2)o1	131.7
Clc1ccc(OCCN2CCN(CCn3cncn3)CC2)cc1	-7.454
CC(C)NC(=O)CCNC(=O)Nc1cccc(-c2nccn2C)c1	-18.82
Cc1nc(CN2CCCC(CCc3ccccc3C(F)(F)F)C2)no1 (configuration not stated)	-1.662
CCN(CC)C(=O)Cn1cc(C(=O)NCCc2nc(C)c(C)s2)nn1	-0.7768
Cc1ccc(NC2CCN(C(=O)c3cc[nH]n3)CC2)nn1	-5.889

Compound	Percent Effect [%]
CCn1ncc2c1C(COCC1CC1)N(Cc1c(C)noc1C)CC2.O=C(O)C(F)(F)F.O=C(O)C(F)(F)F (configuration not stated)	-2.948
O=C(CCn1ccc(=O)[nH]c1=O)N1CCC(OCc2cccnc2)CC1	17.72
CCn1ccnc1CN1CCCC1Cn1cc(C)cn1 (configuration not stated)	134.6
CN(CCCc1cnn(C)c1)C(=O)C1COc2ccccc2C1 (configuration not stated)	-12.29
CN1CCCC1CNC(=O)c1nnn(-c2ccc(F)cc2)c1C1CC1 (configuration not stated)	-4.807
CC(=O)NC1CCc2ccc(S(=O)(=O)NCc3ncccc3C)cc21 (configuration not stated)	37.01
c1cc(CN2CCCC2c2noc(C3CC3)n2)on1 (configuration not stated)	95.79
Cc1ncc2c(n1)CCN(Cc1nc(Cc3ccccc3)no1)C2	2.52
COCCOCC(=O)NC(C#N)c1c(F)cccc1Cl (configuration not stated)	-1.788
Cn1ncc2c1C(COCC1CC1)CN(Cc1nccs1)C2 (configuration not stated)	-9.049
COc1cccc(CC(=O)N2CCC(c3ccn4nccc4n3)CC2)c1	113.7
CC(C)CC(=O)N[C@H](C)c1c(-c2ccc(Cl)cc2)noc1C(=O)O.Cl	-0.2726
CCc1nc(C)sc1CN1CC[C@](C)(O)[C@H](C)C1	84.46
CNC(=O)CN1CCC(NC2CSCCc3ccccc32)CC1 (configuration not stated)	0.2819
Cc1nccn1-c1ccc(=O)n(CCNC(=O)c2ccncc2)n1	97.47
COc1cccc(CC2CCCN2CC(N)=O)c1 (configuration not stated)	14.09
NC1(CN2CCOCC2)CCCCC1	80.74
Cc1ocnc1C(=O)N(C)[C@@H]1CC[C@@H](Oc2ccccc2)[C@@H]1O	100.2
